Values without a mark were called inactive. Records with an inconclusive call do not appear. Where a call stands in place of a potency, no number is given. Calls of active or inactive are those of the source. The call rests on the fitted dose curve; in most records, active means well fitted curve in the direction sought with a large enough effect; inconclusive means small, poorly fitted or top-dose-only effect, or another doubt; inactive means no such curve, though single readings can be large; an effect the other way counts as inactive or inconclusive.
tested on: not listed separately; assay: Cellular Toxicity (caspase-3) H-4-II-E (AID 663); conditions: H-4-II-E rat hepatoma, scaled: DMSO 0%, 100 µM tamoxifen 100%; series mostly up to 92.2 µM;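 further: cells exposed to compound for 16 hr before readout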
Summary of the method: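 H-4-II-E rat hepatoma, 1500 cells/well, 5 hr settle at 37 °C; compound 16 hr, 37 °C, complete medium; Caspase-Glo 3/7, 20 min RT; luminescence. DMSO = 0%, 100 uM tamoxifen = 100%; Hill-equation AC50.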

SMILES | outcome
COC(C)=O | inactive
O=C(O)CC(O)(CC(=O)O)C(=O)O | inactive
C=Cc1ccccc1 | inactive
CCCCCCCCCC(=O)O | inactive
CN(C)Cc1ccccc1 | inactive

tested on: not listed separately; assay: Cellular Toxicity (caspase-3) Hek293 (AID 664); conditions: HEK293 caspase-3 activation, DMSO = 0%, 100 µM tamoxifen = 100%; series mostly up to 92.2 µM;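 further: cells exposed to compound for 16 h at 37 °C before readout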
Summary of the method: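 Concentration-response qHTS: caspase 3/7 activation measured by luminescent aminoluciferin substrate cleavage after 16 h compound exposure of Hek 293 cells. AC50 from Hill equation, with DMSO as basal and 100 uM tamoxifen as 100%.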

SMILES | outcome
COC(C)=O | inactive
O=C(O)CC(O)(CC(=O)O)C(=O)O | inactive
C=Cc1ccccc1 | inactive
CCCCCCCCCC(=O)O | inactive
CN(C)Cc1ccccc1 | inactive

tested on: not listed separately; assay: Cellular Toxicity (caspase-3) N2a (AID 665); conditions: N2a cells, luminescence, normalized: DMSO 0%, 10 µM staurosporine 100%; series mostly up to 92.2 µM;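 further: compound exposure lasted 16 h at 37 °C before readout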
Summary of the method: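 Caspase-3/7 activation measured as luminescence from Caspase-Glo reagent (1 h, room temperature) after 16 h compound exposure of mouse N2a cells. AC50 values from Hill-equation concentration-response, scaled between DMSO and 10 uM staurosporine.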

SMILES | outcome
COC(C)=O | inactive
O=C(O)CC(O)(CC(=O)O)C(=O)O | inactive
C=Cc1ccccc1 | inactive
CCCCCCCCCC(=O)O | inactive
CN(C)Cc1ccccc1 | inactive

tested on: not listed separately; assay: Cellular Toxicity (caspase-3) NIH 3T3 (AID 666); conditions: NIH 3T3 caspase-3 activation, apoptosis/toxicity, 0% DMSO, 100% is 100 µM tamoxifen; series mostly up to 92.2 µM;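 further: caspase signal read after 16 h compound exposure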
Summary of the method: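 Caspase-Glo 3/7 luminescence reported caspase activation in 1000 NIH 3T3 cells/well after 16 h compound exposure at 37 C. DMSO set basal and 100 uM tamoxifen set 100% stimulation; concentration-response modeled with the Hill equation for AC50.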

SMILES | outcome
COC(C)=O | inactive
O=C(O)CC(O)(CC(=O)O)C(=O)O | inactive
C=Cc1ccccc1 | inactive
CCCCCCCCCC(=O)O | inactive
CN(C)Cc1ccccc1 | inactive

tested on: not listed separately; assay: Cellular Toxicity (caspase-3) Renal Proximal Tubule (AID 667); conditions: renal proximal tubule cells, primary cells freshly taken from rat, solvent-only wells 0%, staurosporine 100%; series mostly up to 91.7 µM;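 further: cells exposed to compound for 16 hours at 37 °C before detection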
Summary of the method: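 Caspase 3/7 activation measured by luminescent aminoluciferin release in primary rat proximal tubule cells after 16 hr compound exposure at 37 °C. AC50 from Hill-fitted concentration-response, scaled between DMSO and 10 uM staurosporine.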

SMILES | outcome
COC(C)=O | inactive
O=C(O)CC(O)(CC(=O)O)C(=O)O | inactive
C=Cc1ccccc1 | inactive
CCCCCCCCCC(=O)O | inactive
CN(C)Cc1ccccc1 | inactive

biological target: Cytochrome P450 2C9 (Homo sapiens) (UniProt P11712); assay: qHTS Assay for Inhibitors and Substrates of Cytochrome P450 2C9 (AID 883); conditions: recombinant CYP2C9, luciferin-H luminescence, 60 min; series mostly up to 57.1 µM; further: nearly all actives have a fitted effect of over 60% in size; further: potency means the concentration at half of the fitted maximal effect
Sequence (P11712 whole entry, looked up): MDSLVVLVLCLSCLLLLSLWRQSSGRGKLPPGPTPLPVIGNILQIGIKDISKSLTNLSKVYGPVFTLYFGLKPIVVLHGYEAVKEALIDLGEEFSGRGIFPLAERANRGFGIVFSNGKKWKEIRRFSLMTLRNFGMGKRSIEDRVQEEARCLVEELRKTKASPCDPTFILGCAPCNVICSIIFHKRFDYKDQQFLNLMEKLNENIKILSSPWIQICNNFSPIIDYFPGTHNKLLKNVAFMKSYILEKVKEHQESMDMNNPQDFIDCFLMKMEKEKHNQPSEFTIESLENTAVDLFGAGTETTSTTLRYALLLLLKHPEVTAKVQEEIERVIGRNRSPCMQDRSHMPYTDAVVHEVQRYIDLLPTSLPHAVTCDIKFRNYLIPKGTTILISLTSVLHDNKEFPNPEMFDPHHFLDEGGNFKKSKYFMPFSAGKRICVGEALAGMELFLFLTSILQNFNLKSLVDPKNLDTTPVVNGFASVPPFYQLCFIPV
Summary of the method: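 10nM CYP2C9 + 100uM Luciferin-H (=KM), 25mM KPO4; cpd 10 min 37C; NADPH regen, 60 min 37C; stop/detect with P450 Glo-Buffer 20 min; luminescence. Norm. to 57uM sulphaphenazole as full inhibition.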

SMILES | Potency | activity change, negative = inhibition
CC(=O)C1=C(O)C=C2Oc3c(C(C)=O)c(O)c(C)c(O)c3[C@]2(C)C1=O | 6.3 nM (active) | –
NCCCC(=O)O | inactive | –
COC1=CC(=O)C[C@@H](C)[C@@]12Oc1c(Cl)c(OC)cc(OC)c1C2=O | inactive | –
O=C(O)c1cc2ccccc2c(Cc2c(O)c(C(=O)O)cc3ccccc23)c1O | – | -15.3% [at 11.4 µM]

biological target: Cytochrome P450 3A4 (Homo sapiens) (UniProt P08684); assay: qHTS Assay for Inhibitors and Substrates of Cytochrome P450 3A4 (AID 884); conditions: recombinant CYP3A4, Luciferin-PPXE luminescence; series mostly up to 57.1 µM; further: nearly all actives have a fitted effect of over 50% in size
Sequence (P08684 whole entry, looked up): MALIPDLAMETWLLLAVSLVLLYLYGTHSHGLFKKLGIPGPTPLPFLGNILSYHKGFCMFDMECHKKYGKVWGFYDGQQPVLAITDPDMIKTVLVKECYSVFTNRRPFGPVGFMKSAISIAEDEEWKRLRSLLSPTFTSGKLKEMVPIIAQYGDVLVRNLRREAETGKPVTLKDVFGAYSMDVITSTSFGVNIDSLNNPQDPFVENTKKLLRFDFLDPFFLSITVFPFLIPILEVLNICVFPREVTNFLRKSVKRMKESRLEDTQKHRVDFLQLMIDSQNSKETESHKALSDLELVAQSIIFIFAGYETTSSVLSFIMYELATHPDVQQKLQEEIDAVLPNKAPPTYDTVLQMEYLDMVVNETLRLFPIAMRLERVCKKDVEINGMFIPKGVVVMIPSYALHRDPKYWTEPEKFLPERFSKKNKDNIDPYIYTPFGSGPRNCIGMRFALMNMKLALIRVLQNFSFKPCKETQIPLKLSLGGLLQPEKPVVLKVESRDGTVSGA
Summary of the method: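 Luminescent readout of luciferin produced by CYP3A4 (20 nM) dealkylation of Luciferin-PPXE, 25 uM (its KM). NADPH-driven reaction ran 60 min at RT after 10 min compound preincubation; data scaled to 57 uM ketoconazole as 100% inhibition.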

SMILES | outcome
CCCCCCCCCCCCCCCC(=O)OC/C=C(C)/C=C/C=C(C)/C=C/C1=C(C)CCCC1(C)C | inactive
COC(C)=O | inactive
O=C(O)CC(O)(CC(=O)O)C(=O)O | inactive
COc1ccc2[nH]c(=O)c3c(c2c1)OC(C)(C)C=C3 | inactive
NCCCC(=O)O | inactive
C1CNCCN1 | inactive
C=Cc1ccccc1 | inactive
CCCCCCCCCC(=O)O | inactive
CN(C)Cc1ccccc1 | inactive

biological target: Cytochrome P450 3A4 (Homo sapiens) (UniProt P08684); assay: qHTS Assay for Activators of Cytochrome P450 3A4 (AID 885); conditions: recombinant CYP3A4, Luciferin-PPXE luminescence, 60 min; series mostly up to 57.1 µM; further: nearly all actives have a fitted effect of over 65% in size
Summary of the method: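 Using 20nM recombinant human CYP3A4 in potassium phosphate (200mM), substrate Luciferin-PPXE at 25uM, luminescent luciferin detection followed a 60-min RT NADPH reaction; data scaled to 57 uM ketoconazole.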

SMILES | outcome
CC(=O)C1=C(O)C=C2Oc3c(C(C)=O)c(O)c(C)c(O)c3[C@]2(C)C1=O | inactive
CN[C@H]1CC[C@@H](c2ccc(Cl)c(Cl)c2)c2ccccc21 | inactive
Cc1ccc(OC[C@H](O)[C@H](C)NC(C)C)c2c1CCC2 | inactive
CN(C)CCCn1cc(C2=C(c3c[nH]c4ccccc34)C(=O)NC2=O)c2ccccc21 | inactive
